Results on 8 compounds are retold here after PubChem BioAssay (NCI).

What all share (assay): NCI-60 one-dose screen, 48 h (100 = growth as untreated, 0 = no growth, -100 = all killed)
Assay [1] concerns HT29 colon. Particulars: 10 µM unless noted.
Assay [2] concerns SNB-75 CNS. Conditions: 10 µM unless noted.
The test system of assay [3] is SNB-19 CNS. Particulars: 10 µM unless noted.
Assay [4] relates to U251 CNS. Conditions: 10 µM unless noted.
Assay [5] concerns PC-3 prostate. Particulars: 10 µM unless noted.
Assay [6] deals with SK-MEL-5 melanoma. Particulars: 10 µM unless noted.
Assay [7] concerns UACC-62 melanoma. Conditions: 10 µM unless noted.
Assay [8] concerns LOX IMVI melanoma. Particulars: 10 µM unless noted.
The test system of assay [9] is SK-MEL-28 melanoma. Particulars: 10 µM.
Assay [10] relates to SK-MEL-2 melanoma. Particulars: 10 µM unless noted.
The test system of assay [11] is SN12C renal. Conditions: 10 µM unless noted.
For assay [12], the system named is UO-31 renal. Particulars: 10 µM unless noted.
Assay [13] has as its system TK-10 renal. Particulars: 10 µM unless noted.
Assay [14] concerns ACHN renal. Conditions: 10 µM unless noted.
The subject of assay [15] is CAKI-1 renal. Particulars: 10 µM unless noted.
Assay [16] deals with A498 renal. Particulars: 10 µM unless noted.
For assay [17], the system named is CCRF-CEM leukemia. Conditions: 10 µM unless noted.
Assay [18] relates to MOLT-4 leukemia. Particulars: 10 µM unless noted.
Assay [19] concerns SR leukemia. Particulars: 10 µM unless noted.

About 83,000 compounds went through this panel and 20% of them were active in at least one assay; those are over-represented in the sample as a whole.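 Treatment: one concentration, 48 hours, 96-well format. Scoring: percent growth, with anything below 10 considered active.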 Unmarked numbers belong to inactive results. Active and inactive are the calls of the source.

On to `COc1ccc(/C=C2\NC(=O)NC2=O)cc1O`, for which the growth in [1] is 107%; in assay [2], 105%; in assay [3], 102%; in assay [4], 99.2%; in [5], 101%; in assay [6], 102%. The growth in assay [7] was 103%; in assay [8], 95.3%; in assay [9], 104%; in [10], 115%; in assay [11], 99.7%; in assay [12] it was 106%. Also, the growth is 109% in assay [13]; 105% in assay [14]; 85.6% in [15]; 91.2% in [16]; 97.6% in [17]; 99.5% in [18]. Moreover, the growth in assay [19] is 102%.

In the case of `Clc1ncccc1Nc1ccc2nnc(-c3ccncc3)n2n1`, the growth in assay [1] is 110%; in assay [2], 99.2%; in assay [3] it was 102%; in assay [4] it was 101%; in assay [5], 102%; in assay [6], 104%. For the same compound, the growth is 106% in [7]; 92.8% in assay [8]; 112% in assay [9]; 109% in assay [10]; 100% in assay [11]; 75% in assay [12]. Also, the growth was 112% in assay [13]; 101% in [14]; 91.8% in assay [15]; 116% in assay [16]; 91.2% in [17]; 93.4% in [18]. Further, in assay [19], the growth was 71.3%.

For the compound `NC(CCl)=NCCC[C@H](N)C(=O)O`, the growth in assay [1] was 105%; in assay [2] it was 89.6%; in assay [3] it was 97.3%; in assay [4], 97.4%; in assay [5], 76%; in [6], 93.1%. Also, the growth in assay [7] was 91.5%; in assay [8], 96.3%; in [9], 107%; in assay [10], 93.3%; in [11], 93.3%; in assay [12] it was 85.2%. The growth in [13] was 96.7%; in assay [14], 105%; in assay [15], 97.2%; in assay [16] it was 102%; in assay [17], 94.6%; in assay [18], 104%. The growth in assay [19] was 93.5%.

For `CC(=O)n1cc(-c2c[nH]c3ccccc23)c(-c2ccc(Cl)cc2)n1`, the growth in assay [1] is 95.9%; in assay [2] it was 80.9%; in [3] it was 112%; in assay [4], 74.9%; in assay [5], 81.5%; in assay [6], 78.8%. The growth was 93.5% in assay [7]; 86.8% in assay [8]; 93.7% in assay [9]; 97.6% in [10]; 99.8% in assay [11]; 60.5% in [12]. In addition, the growth is 94.9% in assay [13]; 78.5% in assay [14]; 61.2% in assay [15]; 71.6% in assay [16]; 82.2% in [17]; 88.2% in [18]. Further, the growth in assay [19] was 92.9%.

As to `O=C1OC(c2ccccc2)(c2ccccc2)c2ccsc21`, the growth is 102% in assay [1]; 103% in assay [2]; 102% in assay [3]; 102% in assay [4]; 101% in assay [5]; 102% in [6]. The growth in assay [7] is 94.1%; in [8], 103%; in [9] it was 112%; in assay [10], 94%; in assay [11], 98.8%; in assay [12] it was 88.6%. For the same compound, the growth in assay [13] was 101%; in [14], 97.9%; in assay [15], 101%; in assay [16], 96.6%; in assay [17] it was 89.2%; in assay [18], 76%. Also, the growth in [19] was 84.5%.

Turning to `COc1ccc(OC)c(N(CCN2C(=O)c3ccccc3C2=O)C(=O)CCl)c1`, the growth in assay [1] is 12.5%; in assay [2], 87.4%; in [3], 114%; in [4], 60.9%; in [5] it was 31.9%; in [6], 94%. Besides, the growth is 70.5% in assay [7]; -11.8% (active) in assay [8]; 100% in assay [9]; 72.3% in assay [10]; 90.5% in [11]; -92.1% (active) in [12]. Further, the growth in assay [13] is 110%; in [14] it was 78.8%; in assay [15] it was 29.9%; in [16], 72.4%; in assay [17] it was -57.4% (active); in [18] it was 54.6%. The growth in assay [19] was -48.6% (active).

Consider `CCn1c(-c2nonc2Nc2ccc(OC)cc2)nc2ccccc21`, for which the growth in assay [1] is 102%; in [2], 91.6%; in assay [3], 111%; in assay [4] it was 101%; in assay [5], 107%; in [6] it was 104%. Further, the growth is 96.2% in [7]; 107% in [8]; 107% in assay [9]; 105% in assay [10]; 109% in assay [11]; 90.1% in assay [12]. The growth in [13] is 101%; in [14], 108%; in assay [15] it was 102%; in assay [16], 78.8%; in assay [17] it was 105%; in [18], 116%. Besides, the growth in assay [19] is 110%.

Take `CC1CCCCN1CCCNC(=O)c1ccc2c(c1)sc1nc(-c3ccc(F)cc3)cn12` (configuration not stated): the growth in assay [1] was 92.8%; in assay [2], 83.5%; in assay [3], 104%; in [4], 99.1%; in assay [5], 83.8%; in assay [6], 99.3%. The growth in assay [7] was 100%; in [8], 93.1%; in assay [9] it was 104%; in assay [10] it was 103%; in [11], 99.6%; in assay [12] it was 77%. Further, the growth is 90.4% in assay [13]; 101% in assay [14]; 97.4% in assay [15]; 83.7% in assay [16]; 82.8% in assay [17]; 85.7% in assay [18]. Also, the growth in assay [19] is 78.1%.
